The values that follow come from ChEMBL document CHEMBL4513137, “CO-ADD screening of University of Manchester (UK) compounds”.

Results with a measured potency or affinity are listed apart.

The subject of assay [1] is Klebsiella pneumoniae. To be noted: Concentration 32 ug.mL-1; ASSAY_TEST Inhibition of Bacterial Growth; detection method Absorption (OD600); MEDIA CAMHB; plate type 384well; NBS; CORNING #3640; time 18 hr.
In assay [2] the test system is Candida albicans. To be noted: 32 ug/mL.
Assay [3] has as its system Cryptococcus neoformans. To be noted: Concentration 32 ug.mL-1; ASSAY_TEST Inhibition of Fungal Growth; detection method Resazurin; Absorption (OD600-OD570); plate type 384well; NBS; CORNING #3640.

The Inhibition is the relative decrease from the control value, in per cent. On to `COc1cccc(Nc2ccccc2)c1-c1ccc([N+](=O)[O-])cc1`, for which the Inhibition is -2.96% in assay [1], 7.07% in assay [2] and 1.49% in assay [3].
For the compound `O=[N+]([O-])c1ccc(-c2c(Nc3ccccc3)cccc2-c2ccccc2)cc1`, the Inhibition amounted to 6.43% in assay [1], 7.71% in assay [2] and 2.38% in assay [3].
On the same counts, the results for `Cc1cccc(C)c1Nc1ccccc1-c1ccccc1[N+](=O)[O-]` are 2.08%, 6.73% and 4.1%.
For `O=[N+]([O-])c1ccc(-c2cccc3c2[nH]c2ccccc23)cc1` the same measures were 2.37%, 4.69% and -0.08%.
For `COc1cc([N+](=O)[O-])ccc1-c1c(Nc2ccccc2)cccc1OC` the same measures were 14.15%, 5.26% and -2.27%.
Consider `O=[N+]([O-])c1ccc(-c2ccccc2N(Cc2ccccc2)c2ccccc2)cc1`, for which the figures for the Inhibition in assay [1], in assay [2] and in assay [3] were 8.4%, 8.51% and 2.22%, respectively.
For `O=[N+]([O-])c1ccc(-c2ccccc2Nc2ccccc2Br)cc1`, the figures for the Inhibition in assay [1], in assay [2] and in assay [3] were 7.18%, 4.47% and 1.33%, respectively.
On the same counts, the results for `CC[C@@H](Nc1ccccc1-c1c(Cl)cc(Br)cc1Cl)c1ccccc1` are 20.15%, 9.45% and 0.76%.
Turning to `Cc1cc([N+](=O)[O-])ccc1-c1ccccc1N(C)c1ccccc1`, the Inhibition in assay [1] is -15.08%; in assay [2], 5.96%; in assay [3], -0.44%.
For `CC(=O)c1ccc(-c2ccccc2Nc2ccccc2)cc1` the same measures were 4.21%, 1.55% and 0.86%.
On the same counts, the results for `O=[N+]([O-])c1ccc(-c2ccccc2Nc2ccccc2)cc1C(F)(F)F` are 20.57%, 12.5% and 2.9%.
Turning to `CN(c1ccccc1)c1ccccc1-c1ccc([N+](=O)[O-])cc1`, the Inhibition in assay [1] came out at 13.85%; in assay [2] it was 4.63%; in assay [3], 1.49%.
On the same counts, the results for `O=[N+]([O-])c1ccc(-c2ccccc2Nc2ccccc2)c(Cl)c1` are 13.74%, 10.1% and 1.38%.
Take `COc1ccc(Nc2ccccc2-c2ccc([N+](=O)[O-])cc2)cc1`: the Inhibition is 12.08% in assay [1], 5.77% in assay [2] and 2.27% in assay [3].
As for `COc1cccc(Nc2ccccc2)c1-c1c(Cl)cc(Br)cc1Cl`, the Inhibition came out at 24.48% in assay [1], 23.8% in assay [2] and 9.7% in assay [3].
In the case of `COc1cccc(N(C)c2cccc(OC)c2-c2ccc([N+](=O)[O-])cc2C)c1`, the Inhibition in assay [1] is 4.9%; in assay [2], 3.58%; in assay [3] it was -0.6%.
In the case of `O=[N+]([O-])c1cc(Cl)c(-c2ccccc2Nc2ccccc2)c(Cl)c1`, the Inhibition in assay [1] is -1.39%; in assay [2], 6.95%; in assay [3], -0.86%.
On the same counts, the results for `c1ccc(Nc2ccccc2-c2ncccn2)cc1` are 8.33%, 12.1% and 7.92%.
For `O=[N+]([O-])c1ccc(-c2ccccc2Nc2ccccc2)cc1` the same measures were -3.59%, 9.3% and 1.06%.
For `O=[N+]([O-])c1ccc(-c2ccccc2Nc2ccccc2)cc1F` the same measures were 14.23%, 8.22% and 3.42%.
Turning to `N#Cc1ccc(-c2ccccc2Nc2ccccc2)cc1`, the Inhibition worked out at 9.14% in assay [1], 10.8% in assay [2] and 2.95% in assay [3].
On the same counts, the results for `Clc1cc(Br)cc(Cl)c1-c1ccccc1Nc1ccccc1` are 1.2%, 5.55% and 2.48%.
For `Cc1ccccc1Nc1ccccc1-c1ccc([N+](=O)[O-])cc1` the same measures were -1.35%, -0.09% and -1.9%.
On the same counts, the results for `O=[N+]([O-])c1ccc2c3ccccc3n(-c3ccccc3)c2c1` are 5.72%, 8.19% and 2.74%.
With `O=[N+]([O-])c1ccc(-c2c(Nc3ccccc3)ccc3ccccc23)cc1`, the Inhibition was -5.26% in assay [1], 1.64% in assay [2] and 0.54% in assay [3].
On to `COc1cc([N+](=O)[O-])ccc1-c1ccccc1Nc1ccccc1`, for which the Inhibition in assay [1] was 18.46%; in assay [2], 5.71%; in assay [3] it was -0.44%.
As to `Cc1cc(C)c(Nc2ccccc2-c2ccc([N+](=O)[O-])cc2)c(C)c1`, the Inhibition in assay [1] is -16.56%; in assay [2], 7.08%; in assay [3], 1.01%.
